Sampled rows, rich in hits. Any-hit rate of the full collection: about 6.3%.
MPTP block: inhibitors of mitochondrial permeability transition pore; isolated mouse mitochondria, Ca2+ swelling absorbance, 30 min; inhibition, % at 10 µM; hit rate 1.4% among 360,000;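 active = inhibition of 50% or more, scaled per plate between neutral and stimulator controls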
tim23-1 inh: inhibits growth of tim23-1 mutant yeast. S. cerevisiae tim23-1 growth, BacTiter-Glo luminescence, 24 h. inhibition, % at 20 µM. hit rate 1.3% among 330,000. AID 463212;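 active = growth inhibition of the mutant yeast at or above 50%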;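 also: temperature-sensitive mutant grown at 25 °C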
tim10-1 inh: growth inhibitors of tim10-1 mutant yeast. inhibition, % at 20 µM. hit rate 2.2% among 330,000. S. cerevisiae tim10-1 ts strain growth, BacTiter-Glo, 24 h;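 active = inhibition of at least 40%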;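 also: mutant grown at 25 °C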
TIM10 inh: growth inhibitors of TIM10 yeast strain | inhibition, % at 10 µM | hit rate 1.4% among 330,000 | AID 463195 | S. cerevisiae TIM10 strain growth, BacTiter-Glo luminescence, 24 h;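 active = inhibition of 40% or more at the single tested concentration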;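 also: wild-type TIM10 isogenic control strain grown at permissive 25 °C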
Mdm2-MdmX inh: human Mdm2/MdmX binding inhibition; SaOS-2 split-luciferase Mdm2/MdmX complementation, luminescence; inhibition, % at 8 µM; hit rate 3% among 330,000; AID 485346;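 active = inhibition of at least 50% at 8 µM in the primary screen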
Target sequence (O15151 whole entry, looked up): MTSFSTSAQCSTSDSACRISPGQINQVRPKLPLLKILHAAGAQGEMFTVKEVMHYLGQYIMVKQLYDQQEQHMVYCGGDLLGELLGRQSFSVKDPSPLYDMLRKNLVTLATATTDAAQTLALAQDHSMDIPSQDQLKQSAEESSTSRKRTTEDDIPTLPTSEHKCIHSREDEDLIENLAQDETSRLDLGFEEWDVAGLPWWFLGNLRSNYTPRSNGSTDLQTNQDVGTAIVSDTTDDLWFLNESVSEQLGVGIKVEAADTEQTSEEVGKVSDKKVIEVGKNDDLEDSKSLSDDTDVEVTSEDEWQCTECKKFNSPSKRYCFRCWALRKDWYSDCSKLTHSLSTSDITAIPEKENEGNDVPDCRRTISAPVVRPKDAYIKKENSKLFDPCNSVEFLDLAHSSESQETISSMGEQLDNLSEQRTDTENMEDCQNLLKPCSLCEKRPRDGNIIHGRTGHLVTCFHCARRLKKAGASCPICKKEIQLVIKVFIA
Target sequence (Q00987 whole entry, looked up): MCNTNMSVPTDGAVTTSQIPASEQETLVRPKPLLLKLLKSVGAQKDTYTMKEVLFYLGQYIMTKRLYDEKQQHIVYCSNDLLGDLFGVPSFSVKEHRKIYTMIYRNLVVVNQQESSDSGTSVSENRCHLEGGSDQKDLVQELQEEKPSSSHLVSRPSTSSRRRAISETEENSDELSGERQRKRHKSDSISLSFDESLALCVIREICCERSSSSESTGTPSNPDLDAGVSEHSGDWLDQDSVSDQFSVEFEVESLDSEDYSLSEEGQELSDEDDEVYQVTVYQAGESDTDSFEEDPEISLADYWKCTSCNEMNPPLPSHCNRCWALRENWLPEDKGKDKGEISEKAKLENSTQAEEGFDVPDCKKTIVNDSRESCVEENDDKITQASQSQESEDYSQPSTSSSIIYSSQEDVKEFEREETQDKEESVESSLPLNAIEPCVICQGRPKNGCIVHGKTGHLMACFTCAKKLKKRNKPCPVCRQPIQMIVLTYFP
Mdm2-MdmX conf: human Mdm2/MdmX binding inhibition, confirmed | AID 489028 | hit rate 55% among 10,000 | inhibition, % at 8 µM | shares compounds with Mdm2-MdmX inh | luminescent assay; in the data active = inhibition above about 40%
Full FLuc ctr: counter-screen for Mdm2/MdmX inhibitors: full-length luciferase. shares compounds with Mdm2-MdmX inh. SaOS-2 full-length luciferase counterscreen, luminescence. inhibition, % at 8 µM. hit rate 77% among 6,200. AID 504607;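 active = mean inhibition at 8 µM reaching about 37%, which flags the compound as non-specific, limit read from the data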;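 also: p53-null SaOS-2 cells with luciferase driven by a doxycycline-inducible promoter; compound on cells about two nights before reading with doxycycline added after day one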
Numbers stand for hits; – = inactive; · = not tested or not shown.

SMILES	MPTP block	tim23-1 inh	tim10-1 inh	TIM10 inh	Mdm2-MdmX inh	Mdm2-MdmX conf	Full FLuc ctr
CC(=O)Nc1ccc(C(=O)OCCCOC(=O)c2ccc(NC(C)=O)cc2)cc1	–	–	–	–	–	·	·
c1ccc(Oc2nc(N3CCOCC3)nc(N3CCOCC3)n2)cc1	–	–	–	–	–	·	·
CCc1nc(SCC(=O)N2c3ccccc3CC2C)c2c(C)c(C)sc2n1 (centres undefined)	–	–	–	–	98	93	53
O=C1c2ccccc2C(=O)C12OC2c1ccc(Cl)cc1 (centres undefined)	·	–	–	–	81	–	·
CC1(C)Cc2c(sc(NC(=O)COc3cccc4ccccc34)c2C#N)C(C)(C)N1	–	–	–	–	98	100	51
COc1cccc(C=NNc2nc3ccccc3s2)c1OC	–	·	·	·	·	·	·
O=C(Nc1nc(-c2ccccn2)cs1)c1ccccc1-n1cnnn1	–	–	–	–	72	75	–
CC(=O)c1c(C)[nH]c(C(=O)Nc2cccc(S(=O)(=O)N3CCOCC3)c2)c1C	–	–	–	–	58	–	87
O=C(CC[C@H]1O[C@@H](n2ccc(=O)[nH]c2=O)[C@H](O)[C@@H]1O)NCCc1c[nH]c2ccccc12	–	·	·	·	·	·	·
CCOC1=C2[C@@H](CN(S(=O)(=O)c3ccc(C)cc3)[C@H]2c2ccccc2Cl)[C@H]2C(=O)N(Cc3ccccc3)C(=O)[C@H]2C1	–	·	·	·	·	·	·
CCCn1c(=S)[nH]c2cc(C(=O)NCC3CCCO3)ccc2c1=O (centres undefined)	–	–	–	–	–	·	·
C[C@H](O)[C@@H]1C(=O)N2CCc3ccc(-c4ccccc4)cc3[C@@H]2C[C@@H]1N(C)C(=O)Nc1cc(Cl)cc(Cl)c1	–	·	·	·	·	·	·
CCC(=O)c1ccc(O)c(CC=C(C)C)c1	–	–	–	–	57	44	42
COc1cccc2oc3ccc(C#CC4(N)CCCCC4)cc3c(=O)c12	–	–	–	–	96	–	·
COc1ccc(-c2nnc(Nc3nc4c(OC)cccc4s3)o2)c(OC)c1	–	–	–	–	68.0	58.2	47.7
C[C@H](NC(=O)[C@@H]1CCCN1C(=O)[C@@H]1CCCN1)c1ccccc1	–	·	·	·	·	·	·
CCc1nnc(NC(=O)c2ccc(-c3ccc(Cl)cc3)o2)s1	–	–	–	–	65	–	·
COc1ccccc1NC(=S)NC(=O)Cc1ccccc1	–	–	–	–	–	·	·
O=C(CCl)NC1CCCc2ccccc21 (centres undefined)	–	–	–	–	58	–	·
COC(=O)[C@H](C)N1C/C=C\COc2c(Cl)cc(Cl)cc2S1(=O)=O	–	–	–	–	–	·	·
CN1/C(=C/c2cccc[n+]2C)Sc2ccccc21	–	–	–	–	–	·	·
CC(C)(C)c1ccc(C(=O)NC(=S)Nc2nc3c(s2)CCCC3)cc1	–	–	–	–	61	51	102
CCS(=O)(=O)c1nc(S(=O)(=O)c2ccc(Cl)cc2)c(NCCN2CCOCC2)s1	–	–	–	–	–	·	·
Cn1c(=O)n(C)c2cc(NC(=O)c3cc4ccccc4o3)ccc21	–	–	–	–	51.2	–	·
CCOC(=O)c1cnc(SCC(=O)Nc2ccc(N3CCOCC3)c(Cl)c2)nc1N	–	–	–	–	–	·	·
SMILES	MPTP block	tim23-1 inh	tim10-1 inh	TIM10 inh	Mdm2-MdmX inh	Mdm2-MdmX conf	Full FLuc ctr
Cc1ccc(OCC(=O)Nc2sc3c(c2C#N)CC(C)(C)NC3(C)C)cc1	–	–	–	–	–	·	·
COc1ccc(NC(=O)CSc2nc3ccccc3nc2N2CCCCC2)cc1	–	–	–	–	–	·	·
CN(CC(=O)Nc1ccccc1Cl)C(=O)COC(=O)c1cccs1	–	–	–	–	–	·	·
O=C(CCN1C(=O)/C(=C/c2ccc(F)cc2)SC1=S)NCCc1ccc(O)cc1	–	–	–	–	87	66	42
CCOC(=O)c1nc2sc(C)c(C)c2c(=O)[nH]1	–	–	–	–	–	·	·
COC(=O)[C@]1(Cc2ccccc2)N[C@H](CN(C)C(=O)Nc2ccc(C(F)(F)F)cc2)[C@@H]2C(=O)N(Cc3ccccc3)C(=O)[C@@H]21	–	–	–	–	70	43	65
Cc1ccc(N/C(N)=N/c2nc(CSc3nnc(C)s3)cc(=O)[nH]2)c(C)c1	–	–	–	–	60	56	68
Cc1ccc(S(=O)(=O)c2cc3c(=O)n4ccccc4nc3n(C)c2=N)cc1C	–	–	–	–	86	–	·
COc1ccc(NC(=O)CSc2ncnc3c2sc2ccccc23)c(OC)c1	–	–	–	–	88	–	·
